Laboratory results published in PubChem BioAssay (NCATS).
“And” between values parts separate entries of the source, which are not always exact repeats. Equal values may be shown once. Results filed as inconclusive are left out. More than one record can exist for a structure, and the calls need not agree. The source made the active and inactive calls. Unless noted, the call rests on the fitted dose curve; in most records, active means well fitted curve in the direction sought with a large enough effect; inconclusive means small, poorly fitted or top-dose-only effect, or another doubt; inactive means no such curve, though single readings can be large; an effect the other way counts as inactive or inconclusive.

What was measured:
Papain (Carica papaya) = Papain (Carica papaya) (UniProt P00784); assay: Primary qHTS assay for inhibitors of the protease papain (AID 1645873);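 further: papain turnover of Z-FR-AMC read as the AMC fluorescence gain over 10 min; series mostly up to about 50 µM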
[1] = target: Rap guanine nucleotide exchange factor 3 (Homo sapiens) (UniProt O95398); assay: Confirmatory qHTS for agonist of cAMP-regulated guanine nucleotide exchange factor 3 (EPAC1) (AID 1645881);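 further: EPAC1 catalysed release of BODIPY-GDP from Rap1B seen as fluorescence loss; nearly all actives have a fitted effect of over 75% in size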
[2] = target: Rap guanine nucleotide exchange factor 4 (Homo sapiens) (UniProt Q8WZA2); assay: Confirmatory qHTS for agonist of cAMP-regulated guanine nucleotide exchange factor 4 (EPAC2) (AID 1645884);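 further: nucleotide exchange releases bodipy-GDP from Rap1 and this lowers its fluorescence; nearly all actives have a fitted effect of over 65% in size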
[3] = target: Rap guanine nucleotide exchange factor 3 (Homo sapiens) (UniProt O95398); assay: Counterscreen qHTS for antagonist of cAMP-regulated guanine nucleotide exchange factor 3 (EPAC1) (AID 1645888);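 further: fluorescence loss as bound BODIPY-GDP is released from Rap1B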
Procedure, shortened: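 Measured: fluorescence of BODIPY-GDP bound to Rap1B, which falls as exchange proceeds. Conditions include 50 uM competing GDP, 5 and 30 min reads, and a later cAMP challenge for antagonist detection.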

[4] = target: Cytochrome P450 2C9 (Homo sapiens) (UniProt P11712); assay: Cytochrome P450 family 2 subfamily C member 9 (CYP2C9) small molecule antagonists: luciferase biochemical (cell-free) qHTS assay (AID 1645842; active means well fitted curve in the direction sought with a large enough effect in the repeat runs; an effect the other way counts as inactive or inconclusive; further: nearly all actives have a fitted effect of over 55% in size; further: potency means the concentration at half of the fitted maximal effect)
Procedure, shortened: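 Luminescence, after 20 min with luciferin detection reagent, reflected CYP2C9 turnover during a 1 h NADPH-driven reaction at 37C. Enzyme-substrate mix contained 0.4% bovine serum albumin and was preincubated with compound 10 min at room temperature.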

[5] = Primary qHTS for inhibitors of nuclear receptor binding SET domain protein 2 (NSD2) in an isogenic RCH-ACV NSD2 p.E1099K mutant (9B) (AID 1645876); further: nearly all actives have a fitted effect of over 70% in size; further: potency means the concentration at half of the fitted maximal effect
[6] = Primary qHTS for inhibitors of nuclear receptor binding SET domain protein 2 (NSD2) in an RCH-ACV wild type WT cells (2C) (AID 1645877); further: nearly all actives have a fitted effect of over 70% in size; further: potency means the concentration at half of the fitted maximal effect

Chain of Cytochrome P450 2C9 (Homo sapiens) (P11712 whole entry, looked up): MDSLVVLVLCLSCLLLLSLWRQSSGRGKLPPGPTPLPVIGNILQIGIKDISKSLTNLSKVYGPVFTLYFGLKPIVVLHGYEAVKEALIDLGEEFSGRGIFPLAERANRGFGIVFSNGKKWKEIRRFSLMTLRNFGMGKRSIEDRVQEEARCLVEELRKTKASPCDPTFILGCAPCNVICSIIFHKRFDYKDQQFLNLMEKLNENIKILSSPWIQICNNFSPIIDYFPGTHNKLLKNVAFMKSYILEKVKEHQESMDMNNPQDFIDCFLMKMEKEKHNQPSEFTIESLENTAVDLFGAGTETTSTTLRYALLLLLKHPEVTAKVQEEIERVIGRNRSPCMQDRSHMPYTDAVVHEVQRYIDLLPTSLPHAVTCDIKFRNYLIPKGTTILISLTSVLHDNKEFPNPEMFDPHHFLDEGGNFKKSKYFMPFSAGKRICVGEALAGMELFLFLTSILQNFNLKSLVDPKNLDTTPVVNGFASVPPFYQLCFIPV
Chain of Rap guanine nucleotide exchange factor 3 (Homo sapiens) (O95398 whole entry, looked up): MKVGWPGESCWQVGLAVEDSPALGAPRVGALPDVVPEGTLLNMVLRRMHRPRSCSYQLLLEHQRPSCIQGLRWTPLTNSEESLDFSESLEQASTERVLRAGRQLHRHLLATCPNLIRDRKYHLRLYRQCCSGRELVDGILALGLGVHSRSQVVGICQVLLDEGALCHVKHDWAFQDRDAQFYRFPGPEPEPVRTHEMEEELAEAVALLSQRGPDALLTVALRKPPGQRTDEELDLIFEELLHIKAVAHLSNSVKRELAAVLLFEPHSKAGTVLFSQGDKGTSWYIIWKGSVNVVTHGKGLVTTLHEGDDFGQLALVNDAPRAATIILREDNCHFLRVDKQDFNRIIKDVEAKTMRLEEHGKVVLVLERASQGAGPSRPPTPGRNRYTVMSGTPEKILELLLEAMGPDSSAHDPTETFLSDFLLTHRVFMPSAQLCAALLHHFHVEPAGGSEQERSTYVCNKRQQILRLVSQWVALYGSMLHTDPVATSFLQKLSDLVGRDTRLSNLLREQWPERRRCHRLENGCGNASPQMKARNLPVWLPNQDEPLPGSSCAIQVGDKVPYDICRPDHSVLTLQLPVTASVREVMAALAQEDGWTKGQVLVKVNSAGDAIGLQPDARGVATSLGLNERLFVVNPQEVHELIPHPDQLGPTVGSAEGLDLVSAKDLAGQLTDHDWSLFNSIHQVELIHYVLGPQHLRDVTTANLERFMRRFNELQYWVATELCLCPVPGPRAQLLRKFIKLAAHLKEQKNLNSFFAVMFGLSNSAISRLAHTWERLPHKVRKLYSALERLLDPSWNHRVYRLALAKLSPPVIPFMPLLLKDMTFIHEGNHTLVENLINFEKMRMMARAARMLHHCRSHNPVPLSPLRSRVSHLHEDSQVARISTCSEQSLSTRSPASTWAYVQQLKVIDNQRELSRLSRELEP
Chain of Papain (Carica papaya) (P00784 whole entry, looked up): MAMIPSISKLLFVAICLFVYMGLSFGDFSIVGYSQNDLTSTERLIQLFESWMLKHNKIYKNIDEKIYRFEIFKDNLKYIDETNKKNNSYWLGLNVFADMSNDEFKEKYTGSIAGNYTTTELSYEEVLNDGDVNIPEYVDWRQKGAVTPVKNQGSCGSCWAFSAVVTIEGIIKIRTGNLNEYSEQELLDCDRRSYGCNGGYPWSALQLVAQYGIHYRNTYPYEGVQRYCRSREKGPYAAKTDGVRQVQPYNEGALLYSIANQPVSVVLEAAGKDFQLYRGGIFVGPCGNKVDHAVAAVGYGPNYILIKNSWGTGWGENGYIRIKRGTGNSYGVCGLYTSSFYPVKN
Chain of Rap guanine nucleotide exchange factor 4 (Homo sapiens) (Q8WZA2 whole entry, looked up): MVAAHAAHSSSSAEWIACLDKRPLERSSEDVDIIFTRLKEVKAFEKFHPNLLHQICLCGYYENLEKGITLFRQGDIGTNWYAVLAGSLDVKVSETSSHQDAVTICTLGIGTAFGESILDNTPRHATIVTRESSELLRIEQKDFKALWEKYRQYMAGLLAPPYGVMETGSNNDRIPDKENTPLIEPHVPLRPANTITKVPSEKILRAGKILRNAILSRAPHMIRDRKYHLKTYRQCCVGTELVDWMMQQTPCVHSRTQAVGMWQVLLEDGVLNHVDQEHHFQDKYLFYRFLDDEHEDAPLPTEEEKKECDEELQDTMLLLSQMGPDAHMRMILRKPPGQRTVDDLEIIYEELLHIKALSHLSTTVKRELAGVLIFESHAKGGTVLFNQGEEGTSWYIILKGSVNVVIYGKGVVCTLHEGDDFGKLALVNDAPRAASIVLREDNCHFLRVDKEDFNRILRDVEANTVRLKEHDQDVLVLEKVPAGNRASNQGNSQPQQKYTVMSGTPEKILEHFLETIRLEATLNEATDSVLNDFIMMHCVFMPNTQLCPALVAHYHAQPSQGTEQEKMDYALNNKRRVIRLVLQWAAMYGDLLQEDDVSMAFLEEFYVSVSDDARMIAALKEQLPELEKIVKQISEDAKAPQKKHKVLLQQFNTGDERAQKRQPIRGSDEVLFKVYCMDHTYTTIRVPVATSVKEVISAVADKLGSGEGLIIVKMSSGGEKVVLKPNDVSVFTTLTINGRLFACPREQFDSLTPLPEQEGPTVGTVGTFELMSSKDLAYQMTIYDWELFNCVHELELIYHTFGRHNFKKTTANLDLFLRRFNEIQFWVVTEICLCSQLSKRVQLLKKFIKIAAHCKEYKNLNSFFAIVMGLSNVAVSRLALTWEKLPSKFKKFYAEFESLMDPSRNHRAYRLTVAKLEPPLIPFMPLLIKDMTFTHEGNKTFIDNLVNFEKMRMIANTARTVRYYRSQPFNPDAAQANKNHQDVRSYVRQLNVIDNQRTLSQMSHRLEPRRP

Structure (SMILES): CN[C@H]1CC[C@@H](c2ccc(Cl)c(Cl)c2)c2ccccc21
- outcome (Papain (Carica papaya)): inactive

Structure (SMILES): N#Cc1ccc(Nc2nc(-c3ccc(O)cc3O)cs2)cc1C(F)(F)F
- outcome [1]: inactive
- outcome [2]: inactive
- outcome [3]: inactive

Structure (SMILES): COc1cc(NC(=O)c2cc(C3CC3)on2)c(OC)cc1Cl
- Potency [4]: 10.7 µM (active)
- Potency [5]: inactive
- Potency [6]: inactive

Structure (SMILES): CN(C)CC#CCCC(=O)C(O)(c1ccccc1)C1CCC1 (configuration not stated)
- Potency [4]: 10.7 µM (active)
- Potency [5]: inactive
- Potency [6]: inactive

Structure (SMILES): O=C(NCc1nc2ccccc2c(=O)n1-c1ccc(F)cc1)Nc1ccc(Cl)c(C(F)(F)F)c1
- Potency [4]: 10.7 µM (active)
- Potency [5]: 25.8 µM (active)
- Potency [6]: 23 µM (active)

Structure (SMILES): C=CC(=O)N1CCC(Oc2cc3c(Nc4ccc(Cl)c(Cl)c4F)ncnc3cc2OC)CC1
- Potency [4]: 9.52 µM (active)
- Potency [5]: 4.68 µM (active)
- Potency [6]: 4.68 µM (active)

Structure (SMILES): Cc1ccccc1C(C(=O)NC1CCCCC1)N(C(=O)Cn1cnc2ccccc21)c1cccc(F)c1 (configuration not stated)
- Potency [4]: 16.9 µM (active)
- Potency [5]: 12.9 µM (active)
- Potency [6]: 23 µM (active)

Structure (SMILES): Cc1ccc(O)cc1Nc1ccnc(Nc2cccc(C(N)=O)c2)n1
- Potency [4]: 1.9 µM (active)
- Potency [5]: 4.59 µM (active)
- Potency [6]: 4.09 µM (active)

Structure (SMILES): COc1cc2ncnc(Nc3cccc(I)c3)c2cc1OC
- Potency [4]: 13.5 µM (active)
- Potency [5]: 16.3 µM (active)
- Potency [6]: 14.5 µM (active) and inactive

Structure (SMILES): NS(=O)(=O)c1ccc(N2CCN(CC[C@@H]3OCCc4ccccc43)CC2)cc1
- Potency [4]: inactive
- Potency [5]: inactive
- Potency [6]: inactive

Structure (SMILES): Cc1cc(Nc2nc(-c3ccccc3)nc3ccccc23)n[nH]1
- Potency [4]: 10.7 µM (active)
- Potency [5]: 2.9 µM (active)
- Potency [6]: 3.25 µM (active)

Structure (SMILES): O=C(NC1CCN(CCCCC2(C(=O)NCC(F)(F)F)c3ccccc3-c3ccccc32)CC1)c1ccccc1-c1ccc(C(F)(F)F)cc1
- Potency [4]: 15.1 µM (active)
- Potency [5]: 2.9 µM (active)
- Potency [6]: 2.9 µM (active)

Structure (SMILES): COc1cc(F)c(C(C)C)cc1-c1ccc(C(F)(F)F)cc1CN1C(=O)OC(c2cc(C(F)(F)F)cc(C(F)(F)F)c2)C1C (configuration not stated)
- Potency [4]: inactive
- Potency [5]: inactive
- Potency [6]: inactive

Structure (SMILES): O=C(Nc1nnc(-c2ccc3c(c2)OCCO3)o1)C1CCCCC1
- Potency [4]: inactive
- Potency [5]: inactive
- Potency [6]: inactive

Structure (SMILES): N#CC(CCCN1CCN(/N=C/c2cccnc2)CC1)(c1ccccc1)c1ccccc1
- Potency [4]: 7.56 µM (active)
- Potency [5]: inactive
- Potency [6]: inactive

Structure (SMILES): COC1CCN(C(=O)c2cc(Cc3n[nH]c(=O)c4ccccc34)ccc2F)CC1
- Potency [4]: 23.9 µM (active)
- Potency [5]: 13.2 µM (active)
- Potency [6]: 8.33 µM (active)

Structure (SMILES): CC(C)S(=O)(=O)c1ccc2nccc(Nc3ccc4scnc4c3)c2c1
- Potency [4]: 6.74 µM (active)
- Potency [5]: 9.34 µM (active)
- Potency [6]: 10.5 µM (active)

Structure (SMILES): CCCCC1CCC(c2nc(-c3ccncc3)no2)CC1 (configuration not stated)
- Potency [4]: 5.35 µM (active)
- Potency [5]: inactive
- Potency [6]: inactive

Structure (SMILES): NC(=O)N1CCC(CC(=O)N2CCC(C3c4ncc(Br)cc4CCc4cc(Cl)cc(Br)c43)CC2)CC1 (configuration not stated)
- Potency [4]: 12 µM (active)
- Potency [5]: 7.28 µM (active)
- Potency [6]: 6.49 µM (active)

Structure (SMILES): CCC(CC)C(c1ccc(Nc2nc3ccccc3s2)cc1)n1cncn1 (configuration not stated)
- Potency [4]: 0.952 µM (active)
- Potency [5]: 18.6 µM (active)
- Potency [6]: 18.6 µM (active)

Structure (SMILES): O=C(NCCCNc1nc(Nc2cccc(CN3CCOCC3)c2)ncc1C1CC1)C1CCC1
- Potency [4]: 8.49 µM (active)
- Potency [5]: 2.63 µM (active)
- Potency [6]: 1.18 µM (active)

Structure (SMILES): COc1cc2c(cc1OCCCN1CCCC1)N=C(N)C21CCC1
- Potency [4]: inactive
- Potency [5]: inactive
- Potency [6]: inactive

Structure (SMILES): CCNC(=O)c1noc(-c2cc(Cl)c(O)cc2O)c1-c1ccc(OC)cc1
- Potency [4]: 3.38 µM (active)
- Potency [5]: 0.129 µM (active)
- Potency [6]: 0.115 µM (active)

Structure (SMILES): COC(C)(C)CCn1nc(Nc2c(C)cccc2C)c2cnc(Nc3ccc(OCCN4CCCC4)c(F)c3)nc21
- Potency [4]: 6.01 µM (active)
- Potency [5]: 103 nM (active) and 263 nM (active)
- Potency [6]: 163 nM (active) and 468 nM (active)

Structure (SMILES): CC(C)n1nc(C#Cc2ccccc2)c2c(N)ncnc21
- Potency [4]: 0.601 µM (active)
- Potency [5]: 1.83 µM (active)
- Potency [6]: 3.25 µM (active)

Structure (SMILES): C=CC(=O)N1CCC[C@@H](n2nc(-c3cccc(C(=O)Nc4ccc(C(C)C)c(C)c4)c3)c3c(N)ncnc32)C1
- Potency [4]: 8.49 µM (active)
- Potency [5]: 8.17 µM (active)
- Potency [6]: 9.16 µM (active)

Structure (SMILES): COc1cc(/C=N\NC(=O)c2ccc3c(c2)OCO3)ccc1OCc1ccccc1
- Potency [4]: 2.39 µM (active)
- Potency [5]: inactive
- Potency [6]: inactive

Structure (SMILES): Cn1ncc(Cl)c1-c1cc(C(=O)NC(CN)Cc2ccc(F)c(F)c2)oc1Cl (configuration not stated)
- Potency [4]: 8.49 µM (active)
- Potency [5]: 728 nM (active) and 833 nM (active)
- Potency [6]: 817 nM (active) and 742 nM (active)
